PubChem BioAssay (NCATS)
Several values for one entry are separate records, joined by “and”; a condition that tells them apart may be missing. Identical values can stand only once. Inconclusive results are not listed. Activity calls are given as the source filed them. Unless noted, the rule behind the calls is not given here.

Experiments:
[1] = molecular target: Tyrosine-protein kinase Yes (Homo sapiens) (UniProt P07947); assay: qHTS for small molecule inhibitors of Yes1 kinase: Primary Screen (AID 686947; active = well fitted curve in the direction sought with a large enough effect; an effect the other way counts as inactive or inconclusive; note: nearly all actives have a fitted effect of over 60% in size; note: potency is the fitted concentration of half-maximal effect)
Outline: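 Yes1 (4 nM) preincubated 20 min with compound, then 60 min room-temperature reaction with 0.1 mM ATP and 0.3 mg/mL poly(E4Y) in pH 7.5 Tris, 10 mM MgCl2. ADP measured by ADP-Glo luminescence, normalised to enzyme/no-enzyme controls.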

[2] = qHTS for small molecule inhibitors of Yes1 kinase: Counter Assay (AID 686950; active = well fitted curve in the direction sought with a large enough effect; an effect the other way counts as inactive or inconclusive;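 note: no kinase present so only ADP-Glo detection of a fixed ADP amount is tested; luminescence from ADP-Glo reporting ADP in a fixed ATP and ADP mixture; 0% = DMSO wells with ATP plus ADP and -100% = ATP-only wells without ADP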)
Outline: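 Luminescence read-out from ADP-Glo quantifies a fixed ADP amount (0.02 mM ADP with 0.08 mM ATP) after 60 min at room temperature; signal is normalized between DMSO wells with ATP/ADP and with 0.1 mM ATP alone.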

[3] = qHTS Assay for Identifying Gametocytocidal Compounds (AID 743244; active = well fitted curve in the direction sought with a large enough effect; an effect the other way counts as inactive or inconclusive; note: potency is the fitted concentration of half-maximal effect;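 for max response: % is set by controls: 0 for no effect and ±100 for the full control effect; actives lower the fluorescent signal which means gametocytes are killed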); conditions: P. falciparum 3D7 stage III-V gametocytes, alamarBlue, 72 h; max response: stronger effect = lower value
Outline: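 In this qHTS viability screen, late-stage 3D7 gametocytes are incubated with compound for 72 h, then with alamarBlue for 24 h; reduced resorufin fluorescence marks killing.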

[4] = qHTS profiling for inhibitors of Plasmodium falciparum (DD2) proliferation (AID 743323); conditions: lower = more inhibition; at 28.7 µM (top of the series) unless noted
Outline: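 Parasite DNA quantified by SYBR Green fluorescence (ex 485, em 535 nm) after saponin/Triton lysis and overnight dark incubation. Cultures: 0.3% parasitemia, 2.5% hematocrit, 72 h, 37 C; data scaled between DMSO and 0.29 uM artemisinin.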

[5] = qHTS profiling for inhibitors of Plasmodium falciparum (HB3) proliferation (AID 743324; active = well fitted curve in the direction sought with a large enough effect; an effect the other way counts as inactive or inconclusive;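 note: 100% = DMSO vehicle wells and 0% = artemisinin-treated control wells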); conditions: Plasmodium falciparum HB3 blood-stage proliferation; at 28.7 µM (top of the series) unless noted
Outline: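 P. falciparum HB3 grown in erythrocytes (0.3% parasitemia, 2.5% hematocrit final) with compound for 72 h at 37 C, 5% CO2. Parasite DNA detected by SYBR Green after saponin/triton lysis overnight; normalized to 0.29 uM artemisinin and DMSO.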

[6] = qHTS profiling of the MIPE4 collection as inhibitors of Plasmodium falciparum (3D7) proliferation (AID 743344);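 note: scaled between DMSO vehicle wells and 0.29 µM artemisinin as full inhibition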; conditions: P. falciparum 3D7 in erythrocytes, SYBR Green DNA fluorescence, 72 h; at 28.5 µM (top of the series) unless noted
Outline: (§1)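 Erythrocytes infected with P. falciparum (0.3% parasitemia, 2.5% hematocrit) incubated with compounds 72 h at 37 C, 5% CO2. Lysis with saponin/Triton buffer containing SYBR Green I, overnight at room temperature in the dark; DNA fluorescence (485/535 nm) normalised to 0.29 uM artemisinin and DMSO.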

[7] = qHTS profiling of the MIPE4 collection as inhibitors of Plasmodium falciparum (DD2) proliferation (AID 743345); conditions: P. falciparum Dd2 in erythrocytes, SYBR Green DNA, 72 h; at 28.5 µM (top of the series) unless noted
Outline: as §1

[8] = qHTS profiling of the MIPE4 collection as inhibitors of Plasmodium falciparum (DD2) proliferation (Rep 2) (AID 743346); conditions: P. falciparum Dd2 in erythrocytes, SYBR Green DNA, 72 h; at 28.5 µM (top of the series) unless noted
Outline: as §1

[9] = qHTS profiling of the MIPE4 collection as inhibitors of Plasmodium falciparum (HB3) proliferation (AID 743347);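 note: plate controls were DMSO vehicle wells for no effect and artemisinin wells for full effect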; conditions: P. falciparum HB3 in erythrocytes, SYBR Green DNA, 72 h; at 28.5 µM (top of the series) unless noted
Outline: as §1

[10] = High-throughput drug toxicity screening in the BPDCN cell line Gen2.2 (AID 1224824); conditions: Gen2.2 BPDCN cells; at 45.8 µM (top of the series) unless noted;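 note: cells exposed to compounds for 48 h before reading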
Outline: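 Seed 500 exponentially growing Gen2.2 cells/well; add compounds by pin tool; incubate 48 h, 37 °C, 5% CO2; add CellTiter-Glo, 15 min RT; read luminescence. % activity vs DMSO (100%) and bortezomib (0%).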

[11] = molecular target: Peroxisome proliferator-activated receptor alpha (Homo sapiens) (UniProt Q07869); assay: qHTS assay for small molecule agonists of the peroxisome proliferator-activated receptor alpha (PPARalpha) signaling pathway (AID 651778; active = well fitted curve in the direction sought with a large enough effect; an effect the other way counts as inactive or inconclusive; note: % of control where 0% means no effect); conditions: PathHunter PPARalpha complementation, chemiluminescence, 6 h; stronger effect = higher value
Outline: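 Chemiluminescence from complemented enzyme reported PPARalpha activation in cells after 6 hr of compound treatment at 37 C. The detection reagent was incubated for 60 min at room temperature, and compounds were scored as agonists.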

[12] = qHTS assay for small molecule agonists of the antioxidant response element (ARE) signaling pathway measured by Nrf2-dependant transcriptional activity - cell viability counter screen (AID 720653; active = well fitted curve in the direction sought with a large enough effect in the repeat runs; an effect the other way counts as inactive or inconclusive; note: potency is the fitted concentration of half-maximal effect; for max response: % is set by controls: 0 for no effect and ±100 for the full control effect); conditions: ARE-bla HepG2 viability, CellTiter-Glo ATP luminescence, 16 h; max response: stronger effect = lower value
Outline: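 Cytotoxicity counter screen: intracellular ATP quantified by CellTiter-Glo luminescence in the same ARE-bla HepG2 plates, after 16 h compound exposure and a 2 h beta-lactamase substrate step.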

[13] = qHTS assay for cell viability of HEK293 cells (AID 743288; active = well fitted curve in the direction sought with a large enough effect; an effect the other way counts as inactive or inconclusive; note: nearly all actives have a fitted effect of over 50% in size; note: potency is the fitted concentration of half-maximal effect; for max response: % is set by controls: 0 for no effect and ±100 for the full control effect); conditions: ATP luminescence (CellTiter-Glo), 18 h; max response: stronger effect = lower value
Outline: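 HEK293 parental, 2,000 cells/well; ≥5 h pre-incubation 37 C; pintool compound addition; 18 h, 37 C; CellTiter-Glo 30 min RT; luminescence read.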

[14] = qHTS assay for small molecule agonists of the antioxidant response element (ARE) signaling pathway measured by Nrf2-dependant transcriptional activity (AID 720636; active = well fitted curve in the direction sought with a large enough effect in the repeat runs; an effect the other way counts as inactive or inconclusive; note: % of control where 0% means no effect)
Outline: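 Quantitative HTS format in HepG2 cells stably expressing an ARE-luciferase reporter; 16 hr compound treatment at 37 C, luciferase signal detected with ONE-Glo.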

[15] = qHTS for compounds that reverse cellular toxicity of Amyloid beta (A-beta) peptide in yeast: LOPAC Validation Assay (AID 720559; active = well fitted curve in the direction sought with a large enough effect; an effect the other way counts as inactive or inconclusive;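 note: plate controls were DMSO for no effect and equimolar ferric chloride plus clioquinol rescue for full effect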)
Outline: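 Medium dispensed, compounds pinned, A-beta yeast suspension added; plates held at 30 C for 48 hr; absorbance measured at 600 nm to gauge growth; values scaled between DMSO and FeCl3/clioquinol (equimolar) controls.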

[16] = molecular target: T1, Hexokinase-4 (Homo sapiens) + Glucokinase regulatory protein (Homo sapiens) (UniProt P35557+Q14397); assay: qHTS assay for inhibitors of recombinant human GCK-GKRP interaction: Diaphorase-coupled assay (AID 743205; active = well fitted curve in the direction sought with a large enough effect; an effect the other way counts as inactive or inconclusive)
Outline: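 25 mM Hepes pH 7.6, 5 mM glucose, 0.4 mM ATP, 4 U/ml G6PDH; 10 nM each GST-GCK/FLAG-GKRP. Kinetic fluorescence read, 1/min × 30 min. Normalized: DMSO ± enzyme = max/min.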

[17] = molecular target: T1, Hexokinase-4 (Homo sapiens) + Glucokinase regulatory protein (Homo sapiens); assay: qHTS assay for inhibitors of recombinant human GCK-GKRP interaction: ADP-Glo assay (AID 743206; active = well fitted curve in the direction sought with a large enough effect; an effect the other way counts as inactive or inconclusive;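 note: plate controls were DMSO plus enzyme for no effect and no enzyme for full effect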)
Outline: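 GST-GCK and FLAG-GKRP (15 nM each in the dispensed mix, with 2 uM S6P) react with 0.4 mM ATP and 5 mM glucose (final) in Hepes pH 7.6 for 60 min at room temperature. ADP is measured by ADP-Glo luminescence.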

[18] = molecular target: T1, Hexokinase-4 (Homo sapiens) + Glucokinase regulatory protein (Homo sapiens); assay: qHTS assay for inhibitors of recombinant human GCK-GKRP interaction: HTRF assay (AID 743207; active = well fitted curve in the direction sought with a large enough effect; an effect the other way counts as inactive or inconclusive;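 note: 0% = DMSO with GCK present and -100% = DMSO wells lacking GCK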)
Outline: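 5 nM GST-GCK + 5 nM FLAG-GKRP + 2 uM S6P, pH 7.1 buffer (25 mM Hepes, 2 mM MgCl2, 25 mM KCl, 1 mM DTT, Tween/BSA); pin-transferred cpd; anti-FLAG XL665/anti-GST K; 60 min RT; HTRF.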

[19] = qHTS for Activators of Parkin Expression: LOPAC Validation Assay (NLuc Reporter) (AID 720572; active = well fitted curve in the direction sought with a large enough effect; an effect the other way counts as inactive or inconclusive;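 note: 0% = DMSO and 100% = positive control compound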)
Outline: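 Parkin promoter-driven FLuc/NLuc neuronal reporter cells; 24 h plating, 7-pt dose response, 24 h at 37 C/5% CO2; FLuc then NanoLuc reagent, 10 min each, luminescence; DMSO/positive control normalized.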

Sequence of Tyrosine-protein kinase Yes (Homo sapiens) (P07947 whole entry, looked up): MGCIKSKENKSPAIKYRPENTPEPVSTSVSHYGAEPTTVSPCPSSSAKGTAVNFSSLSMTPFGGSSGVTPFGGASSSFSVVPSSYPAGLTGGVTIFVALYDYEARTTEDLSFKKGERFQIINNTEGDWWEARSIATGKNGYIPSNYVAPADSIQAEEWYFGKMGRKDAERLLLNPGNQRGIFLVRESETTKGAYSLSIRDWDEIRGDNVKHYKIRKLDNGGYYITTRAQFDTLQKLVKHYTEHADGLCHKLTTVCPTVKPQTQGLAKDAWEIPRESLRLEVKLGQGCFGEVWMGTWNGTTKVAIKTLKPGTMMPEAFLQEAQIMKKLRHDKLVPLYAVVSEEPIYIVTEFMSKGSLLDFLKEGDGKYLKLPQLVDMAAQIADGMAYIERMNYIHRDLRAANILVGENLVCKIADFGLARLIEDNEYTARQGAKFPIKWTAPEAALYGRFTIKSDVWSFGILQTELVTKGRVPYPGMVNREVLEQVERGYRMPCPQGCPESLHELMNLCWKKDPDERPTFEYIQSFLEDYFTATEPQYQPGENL
Sequence of Peroxisome proliferator-activated receptor alpha (Homo sapiens) (Q07869 whole entry, looked up): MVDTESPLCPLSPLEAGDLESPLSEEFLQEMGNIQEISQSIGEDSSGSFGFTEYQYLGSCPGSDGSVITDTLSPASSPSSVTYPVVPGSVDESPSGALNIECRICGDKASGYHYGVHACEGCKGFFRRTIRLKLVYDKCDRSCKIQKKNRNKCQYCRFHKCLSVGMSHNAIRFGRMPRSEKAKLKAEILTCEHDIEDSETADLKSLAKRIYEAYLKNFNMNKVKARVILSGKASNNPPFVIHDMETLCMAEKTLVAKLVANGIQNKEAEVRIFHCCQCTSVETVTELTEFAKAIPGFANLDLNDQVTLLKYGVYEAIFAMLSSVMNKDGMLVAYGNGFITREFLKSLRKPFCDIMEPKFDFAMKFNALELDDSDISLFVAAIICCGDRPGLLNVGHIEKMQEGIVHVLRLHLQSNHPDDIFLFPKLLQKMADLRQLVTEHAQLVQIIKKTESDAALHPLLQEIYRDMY
T1 sequence (P35557 whole entry, looked up): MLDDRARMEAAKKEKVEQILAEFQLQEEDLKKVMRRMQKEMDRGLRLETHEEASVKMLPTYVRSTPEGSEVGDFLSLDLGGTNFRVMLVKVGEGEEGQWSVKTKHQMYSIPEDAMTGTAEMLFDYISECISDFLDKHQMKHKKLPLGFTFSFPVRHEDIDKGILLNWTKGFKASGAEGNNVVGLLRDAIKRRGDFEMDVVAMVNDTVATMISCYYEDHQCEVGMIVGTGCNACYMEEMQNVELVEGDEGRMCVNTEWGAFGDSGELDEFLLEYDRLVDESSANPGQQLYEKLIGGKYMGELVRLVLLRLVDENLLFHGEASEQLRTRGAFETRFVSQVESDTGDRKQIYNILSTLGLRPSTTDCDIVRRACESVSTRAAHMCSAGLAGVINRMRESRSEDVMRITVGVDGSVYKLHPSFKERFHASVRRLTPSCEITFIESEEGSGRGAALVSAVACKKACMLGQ
T1 sequence (Q14397 whole entry, looked up): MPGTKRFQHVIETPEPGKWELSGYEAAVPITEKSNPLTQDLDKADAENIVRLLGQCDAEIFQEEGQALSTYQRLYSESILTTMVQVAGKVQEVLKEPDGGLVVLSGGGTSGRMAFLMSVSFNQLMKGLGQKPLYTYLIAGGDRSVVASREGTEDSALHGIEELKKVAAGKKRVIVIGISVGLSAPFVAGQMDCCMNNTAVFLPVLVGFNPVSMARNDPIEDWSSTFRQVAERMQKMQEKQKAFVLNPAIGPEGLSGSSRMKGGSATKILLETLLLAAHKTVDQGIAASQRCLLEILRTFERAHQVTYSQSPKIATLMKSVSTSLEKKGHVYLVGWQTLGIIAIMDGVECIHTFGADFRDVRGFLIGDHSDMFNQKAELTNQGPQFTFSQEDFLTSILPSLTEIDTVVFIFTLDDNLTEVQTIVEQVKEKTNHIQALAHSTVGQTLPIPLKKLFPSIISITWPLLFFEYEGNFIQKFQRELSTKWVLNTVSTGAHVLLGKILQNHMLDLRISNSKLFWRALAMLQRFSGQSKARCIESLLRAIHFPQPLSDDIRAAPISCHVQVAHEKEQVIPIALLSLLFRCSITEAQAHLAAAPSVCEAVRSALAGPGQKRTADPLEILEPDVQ

SMILES: CCOC(=O)C1=C(O)C(=O)N(Cc2ccccc2)C1
- Potency [1]: inactive
- outcome [2]: inactive
- max response [3]: 44.6% (inactive)
- activity, percent of control [4]: 82.3%
- remaining proliferation (% of control), lower = more inhibition [5]: 67.7%
- parasite growth, % of DMSO control [6]: 74.5%
- parasite growth remaining, % of DMSO control (lower = more inhibition) [7]: 104%
- parasite growth, % of control (lower = inhibition) [8]: 91%
- growth, % of control [9]: 93.7%
- cell viability, % of control (lower = more cytotoxic) [10]: 81.5%

SMILES: CN(C)c1ccc2nc3ccc(=[N+](C)C)cc-3sc2c1
- max response [11]: -7.81% (inactive)
- Potency [12]: 10 µM (active)
- Potency [3]: 166 nM (active) and 303 nM (active)
- Potency [13]: 11.2 µM (active)
- activity, percent of control [4]: 3.2% [at 57.5 µM]
- remaining proliferation (% of control), lower = more inhibition [5]: 14.3% [at 57.5 µM]
- parasite growth, % of DMSO control [6]: 60.1% and 20%
- parasite growth remaining, % of DMSO control (lower = more inhibition) [7]: 16.9% and 18.5%
- parasite growth, % of control (lower = inhibition) [8]: 6.81% and 13.3%
- growth, % of control [9]: 43.4% and 10.1%
- cell viability, % of control (lower = more cytotoxic) [10]: 10.9%

SMILES: Nc1ccc(S(N)(=O)=O)cc1
- max response [11]: 3.64% (inactive)
- Potency [14]: inactive
- max response [12]: 0.534% (inactive)
- max response [3]: 6.71% (inactive)
- max response [13]: -1.9% (inactive)
- parasite growth, % of DMSO control [6]: 105%
- parasite growth remaining, % of DMSO control (lower = more inhibition) [7]: 15.1%
- parasite growth, % of control (lower = inhibition) [8]: 95.9%
- growth, % of control [9]: 102%
- cell viability, % of control (lower = more cytotoxic) [10]: 169%

SMILES: CC(C)C[C@H](NC(=O)[C@H](Cc1ccccc1)NC(=O)c1cnccn1)B(O)O
- Potency [1]: inactive
- outcome [2]: inactive
- Potency [3]: 118 nM (active) and 316 nM (active)
- activity, percent of control [4]: -0.17%
- remaining proliferation (% of control), lower = more inhibition [5]: -0.165%
- parasite growth, % of DMSO control [6]: 4.91%
- parasite growth remaining, % of DMSO control (lower = more inhibition) [7]: 7.19%
- parasite growth, % of control (lower = inhibition) [8]: 7.61%
- growth, % of control [9]: 3.13%
- cell viability, % of control (lower = more cytotoxic) [10]: 3.61%

SMILES: Oc1ccc(-c2nc(-c3ccc(F)cc3)c(-c3ccncc3)[nH]2)cc1
- Potency [1]: 17.3 µM (active)
- outcome [2]: inactive
- outcome [15]: inactive
- outcome [16]: inactive
- outcome [17]: inactive
- outcome [18]: inactive
- max response [3]: 19.1% (inactive)
- parasite growth, % of DMSO control [6]: 37%
- parasite growth remaining, % of DMSO control (lower = more inhibition) [7]: 79.6%
- parasite growth, % of control (lower = inhibition) [8]: 35.5%
- growth, % of control [9]: 24.5%
- cell viability, % of control (lower = more cytotoxic) [10]: 136%

SMILES: CCCCC(CC)COC(=O)C(C#N)=C(c1ccccc1)c1ccccc1 (stereo not drawn)
- max response [11]: -1.78% (inactive)
- Potency [14]: inactive
- max response [12]: -8.35% (inactive)
- max response [3]: 17.2% (inactive)
- max response [13]: -27.9% (inactive)
- parasite growth, % of DMSO control [6]: 9.47%
- parasite growth remaining, % of DMSO control (lower = more inhibition) [7]: 18.3%
- parasite growth, % of control (lower = inhibition) [8]: 11.9%
- growth, % of control [9]: 7.29%
- cell viability, % of control (lower = more cytotoxic) [10]: 157%

SMILES: N[C@@H](Cc1cc(I)c(Oc2cc(I)c(O)c(I)c2)c(I)c1)C(=O)O
- max response [11]: -3.72% (inactive)
- max response [12]: -2.98% (inactive)
- max response [3]: 2.42% (inactive)
- max response [13]: -6.73% (inactive)
- parasite growth, % of DMSO control [6]: 89.8%
- parasite growth remaining, % of DMSO control (lower = more inhibition) [7]: 89.9%
- parasite growth, % of control (lower = inhibition) [8]: 91.7%
- growth, % of control [9]: 75.1%
- cell viability, % of control (lower = more cytotoxic) [10]: 163%

SMILES: O=C(NCC1CCCCN1)c1cc(OCC(F)(F)F)ccc1OCC(F)(F)F (stereo not drawn)
- cell viability, % of control (lower = more cytotoxic) [10]: 42.6%

SMILES: COc1c2occc2cc2ccc(=O)oc12
- max response [11]: -3.1% (inactive) and -0.368% (inactive)
- max response [12]: -6.22% (inactive) and 0.264% (inactive)
- max response [3]: 12.3% (inactive)
- max response [13]: 1.56% (inactive) and -7.55% (inactive)
- cell viability, % of control (lower = more cytotoxic) [10]: 109%

SMILES: CNC[C@H](O)c1ccc(O)c(O)c1
- max response [11]: -0.497% (inactive)
- outcome [15]: inactive
- outcome [19]: inactive
- Potency [14]: inactive
- max response [12]: 4.44% (inactive)
- outcome [16]: inactive
- outcome [17]: inactive
- outcome [18]: inactive
- max response [3]: -9.4% (inactive) and 18.5% (inactive)
- max response [13]: -7.6% (inactive)
- parasite growth, % of DMSO control [6]: 61.3% [at 57.5 µM]
- parasite growth remaining, % of DMSO control (lower = more inhibition) [7]: 70.6% [at 57.5 µM]
- parasite growth, % of control (lower = inhibition) [8]: 51.2% [at 57.5 µM]
- growth, % of control [9]: 78% [at 57.5 µM]
- cell viability, % of control (lower = more cytotoxic) [10]: 50.3% [at 92.2 µM]
